How the values were obtained:
Details in all cases: concentration: 1 μM, replicates: in singlicate; n = 1
SGK2 = tested on: SGK2
SGK3 = tested on: SGK3
SGK = tested on: SGK
SIK2 = tested on: SIK2
SIK = tested on: SIK
SLK = tested on: SLK
SNARK = tested on: T1, SNARK
T1 construct: gene NUAK2

SNRK = tested on: SNRK
SRC = tested on: SRC
SRMS = tested on: SRMS
SRPK1 = tested on: SRPK1
SRPK2 = tested on: SRPK2
SRPK3 = tested on: SRPK3
STK16 = tested on: STK16
STK33 = tested on: STK33
STK35 = tested on: STK35
STK36 = tested on: STK36
STK39 = tested on: STK39
SYK = tested on: SYK
SgK110 = tested on: SgK110
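Also: KINOMEscan kinase panel screen.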

Structure (SMILES)	%Inh (SGK2)	%Inh (SGK3)	%Inh (SGK)	%Inh (SIK2)	%Inh (SIK)	%Inh (SLK)	%Inh (SNARK)	%Inh (SNRK)	%Inh (SRC)	%Inh (SRMS)	%Inh (SRPK1)	%Inh (SRPK2)	%Inh (SRPK3)	%Inh (STK16)	%Inh (STK33)	%Inh (STK35)	%Inh (STK36)	%Inh (STK39)	%Inh (SYK)	%Inh (SgK110)
Cl.NS(=O)(=O)c1cccc(Nc2cc(-c3ccc(F)cc3)n[nH]2)c1 [GW824645]	100%	0%	22%	3%	0%	0%	0%	0%	1%	31%	0%	0%	2%	18%	0%	0%	0%	0%	3%	0%
Cc1nnc(-c2ccc3ncn(-c4ccc(S(C)=O)cc4)c3c2)o1 (stereo not drawn)	0%	0%	0%	13%	20%	14%	0%	0%	5%	0%	0%	0%	0%	29%	0%	0%	22%	0%	0%	2%
COC(=O)c1c(-c2ccccc2)c2cc(C)ccc2c(=O)n1Cc1ccccc1	0%	0%	0%	0%	3%	0%	0%	0%	0%	0%	0%	0%	0%	19%	0%	0%	1%	0%	0%	12%
O=C(Nc1n[nH]c2nc(-c3ccccc3)c(Br)cc12)C1CC1 [SB-708998]	0%	0%	5%	0%	5%	20%	4%	18%	4%	0%	36%	0%	17%	0%	14%	0%	38%	4%	13%	13%
O=C1NC(=O)C(c2ccccc2)=C1Nc1cccc(O)c1 [SB-390534]	9%	20%	11%	0%	0%	51%	16%	0%	0%	17%	20%	7%	0%	0%	4%	2%	0%	4%	6%	0%
Cc1nnc(-c2ccc(C)c(-c3ccc(C(=O)O)cc3)c2)o1 [GW608005]	0%	0%	0%	0%	0%	0%	5%	0%	0%	0%	35%	0%	7%	0%	0%	0%	0%	1%	0%	0%
Cc1ccc(-c2ccc3c(ccc4sc5c(c43)NC[C@@H](C)N=C5N(C)C)n2)cn1	0%	0%	0%	0%	3%	0%	0%	0%	0%	0%	0%	6%	25%	0%	0%	0%	0%	0%	0%	14%
COc1cc(OC)cc(-c2cc3cnc(N)nc3nc2NC(=O)NC(C)(C)C)c1	0%	17%	0%	0%	6%	0%	0%	1%	0%	0%	47%	0%	0%	0%	0%	0%	0%	0%	0%	0%
COc1cc2ncn(-c3cc(OCCCc4ccccc4)c(C(N)=O)s3)c2cc1OC [GSK205189]	0%	0%	0%	0%	2%	79%	0%	0%	0%	0%	27%	0%	7%	13%	0%	15%	0%	0%	21%	0%
CN(C)c1cc(-c2ccc3c(N)n[nH]c3c2)nc(N)n1 [GSK2219329]	0%	3%	5%	0%	0%	13%	0%	0%	12%	0%	0%	0%	0%	0%	0%	0%	0%	0%	17%	0%
COc1ccc(CNC(=O)NC2CCN(c3ccnc(Nc4ccc(F)cc4)n3)C2)cc1 (stereo not drawn) [GSK1379706]	0%	0%	0%	0%	13%	9%	0%	0%	0%	0%	0%	80%	21%	19%	14%	0%	27%	13%	34%	0%
COc1cccc(C2=C(N(C)c3ccccc3)C(=O)NC2=O)c1 [SB-334865]	0%	3%	0%	0%	0%	13%	0%	0%	0%	0%	0%	7%	0%	22%	0%	0%	0%	7%	9%	0%
COc1ccc(-n2cnc3c(N)ncnc32)cc1 [SKF-97236]	6%	11%	0%	14%	0%	11%	24%	0%	0%	0%	28%	0%	15%	38%	20%	0%	0%	0%	18%	0%
Fc1cccc(CSc2nnc(-c3ccc4c(c3)CCO4)o2)c1	24%	9%	8%	0%	12%	5%	12%	10%	5%	0%	1%	0%	16%	0%	6%	0%	16%	16%	0%	13%
COc1ccc(-c2cc3c(C)nc(N)nc3n([C@H]3CC[C@H](OCCO)CC3)c2=O)cn1	0%	17%	0%	5%	18%	0%	0%	0%	8%	1%	0%	0%	0%	0%	0%	8%	0%	0%	1%	25%
COC(=O)c1c(-c2ccccc2)c2cc(Br)ccc2c(=O)n1Cc1ccc(S(C)(=O)=O)cc1	21%	23%	14%	0%	22%	0%	20%	11%	8%	0%	0%	0%	1%	38%	2%	0%	10%	2%	0%	6%
Cc1c(Cn2c(C)nn3c(=O)cc(N4CCO[C@H](C)C4)nc23)cccc1C(F)(F)F [GSK2373690]	13%	0%	26%	0%	1%	18%	0%	0%	1%	0%	0%	0%	0%	6%	0%	2%	0%	32%	25%	2%
Nc1nccc2scc(-c3ccc4c(c3)CCN4C(=O)Cc3ccccc3)c12 [GSK2576924]	0%	16%	0%	4%	0%	14%	16%	3%	2%	10%	28%	0%	0%	4%	0%	0%	0%	11%	16%	0%
CCn1c(-c2ccoc2)nc2cnccc21 [SB-733887]	5%	4%	12%	0%	0%	25%	0%	0%	0%	0%	41%	18%	0%	1%	0%	0%	0%	0%	26%	0%
O=C(Nc1ccc2c(c1)OCO2)NC1CCN(c2ccnc(NCc3ccc(F)cc3)n2)CC1 [GSK1379859]	0%	0%	0%	0%	0%	12%	0%	0%	17%	0%	28%	0%	0%	7%	0%	0%	0%	0%	16%	0%
CCCNC(=O)Nc1ccc(Oc2ncnc3ccn(C)c23)cc1	13%	0%	1%	0%	23%	0%	0%	0%	0%	0%	25%	0%	10%	11%	0%	0%	32%	0%	0%	41%

Reference: publication PMC5540273 (PLoS ONE, 2017)
